From PubChem BioAssay (EPA / NIEHS)
Calls of active or inactive are those of the source. The calls were made as follows: active = hit-call score of the fitted dose curve at least 0.9, where 1 is the maximum; inactive = score below 0.9.

Key:
[1] = ATG_ISRE_CIS: Attagene CIS-FACTORIAL HepG2 Assay for human Interferon Regulatory Factor 1 (IRF1) binding to an Interferon-Stimulated Response Element (ISRE) (AID 2282948); conditions: HepG2 ISRE cis-reporter (Attagene), mRNA transcription readout; actives raise or lower the signal
Outline: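 Uses HepG2 liver cells transfected with cis-regulated reporters and measures mRNA 24 h post-dosing through RT-PCR, primer-extension labelling and capillary electrophoresis, with DMSO as negative control.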

[2] = ATG_M_32_CIS: Attagene CIS-FACTORIAL HepG2 Assay for M32 Transcription Factor (Internal Marker) (AID 2282949); conditions: HepG2 Attagene cis-factorial M32 reporter, mRNA; actives raise or lower the signal;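 also: background control marker of the multiplexed CIS panel rather than a real target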
Outline: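 Transient MRTU transfection of HepG2; 24 h compound treatment; TriZol RNA, oligo(dT) RT, reporter PCR, 6-FAM primer extension, HpaI cut, CE. Gain/loss of signal vs DMSO.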

[3] = ATG_M_06_CIS: Attagene CIS-FACTORIAL HepG2 Assay for M06 Transcription Factor (Internal Marker) (AID 2282950); conditions: HepG2 Attagene CIS-FACTORIAL M06 internal marker reporter; actives raise or lower the signal
Outline: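 HepG2 cells transiently transfected with cis-regulated multiple reporter transcription units were exposed to chemical for 24 h; reporter mRNA was quantified by RT-PCR, 6-FAM primer labelling, HpaI digestion and capillary electrophoresis, fitted bidirectionally against DMSO.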

[4] = biological target: Hypoxia-inducible factor 1-alpha (Homo sapiens) (UniProt Q16665); experiment: ATG_HIF1a_CIS: Attagene CIS-FACTORIAL HepG2 Assay for human Hypoxia Inducible Factor 1 (HIF1A) (AID 2282951); conditions: HepG2 Attagene cis-factorial HIF1a reporter transcription; actives raise or lower the signal
Outline: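 HepG2 cells transiently transfected with multiple cis-regulated reporter transcription units measure endogenous transcription factor activity. After 24 h exposure, reporter mRNA is quantified by RT-PCR with 6-FAM labelling, HpaI digestion and capillary electrophoresis. Bidirectional fitting against DMSO.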

[5] = biological target: Hepatocyte nuclear factor 6 (Homo sapiens) (UniProt Q9UBC0); experiment: ATG_HNF6_CIS: Attagene CIS-FACTORIAL HepG2 Assay for human Hepatocyte Nuclear Factor 6 (HNF6) (AID 2282952); conditions: HepG2 Attagene cis-factorial HNF6 reporter transcription; actives raise or lower the signal
Outline: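 Using cis-element reporters in HepG2 liver cells, the assay tracks endogenous factor-driven transcription 24 h post-dosing. Signal comes from 6-FAM-labelled, HpaI-digested RT-PCR fragments, with gain or loss scored against DMSO.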

[6] = biological target: Heat shock factor protein 1 (Homo sapiens) (UniProt Q00613); experiment: ATG_HSE_CIS: Attagene CIS-FACTORIAL HepG2 Assay for human Heat Shock Transcription Factor 1 (HSE) (AID 2282953); conditions: HepG2 HSE cis-reporter, Attagene RNA transcription; actives raise or lower the signal
Outline: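 HepG2 cells transiently transfected with multiple reporter transcription units under cis-regulatory promoter control, measuring endogenous transcription factor activity. After 24 h chemical exposure, reporter mRNA quantified by RT-PCR, fluorescent labelling, HpaI digestion and capillary electrophoresis; bidirectional fit versus DMSO.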

[7] = ATG_MRE_CIS: Attagene CIS-FACTORIAL HepG2 Assay for human Metal Responsive Element (MRE) (AID 2282954); conditions: HepG2 MRE cis-reporter transcription, Attagene multiplex; actives raise or lower the signal
Outline: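 Multiplexed cis-reporter assay in human HepG2 liver cells, 24 h incubation with test chemical. Reporter transcripts measured by RT-PCR and capillary electrophoresis; values from bidirectional curve fitting versus DMSO.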

[8] = biological target: Paired box protein Pax-6 (Homo sapiens) (UniProt P26367); experiment: ATG_Pax6_CIS: Attagene CIS-FACTORIAL HepG2 Assay for human Paired Box 6 (PAX6) (AID 2282956); conditions: HepG2 CIS-FACTORIAL PAX6 reporter transcription, RNA readout; actives raise or lower the signal
Outline: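 DMSO-referenced bidirectional fits of reporter mRNA fluorescence; HepG2 with transient cis-promoter MRTUs, 24 h post-dose, RT-PCR plus capillary electrophoresis detection.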

[9] = ATG_PXRE_CIS: Attagene CIS-FACTORIAL HepG2 Assay for human Pregnane X Receptor Element (PXRE) (AID 2282957); conditions: HepG2 Attagene CIS-FACTORIAL PXRE reporter, mRNA; actives raise or lower the signal
Outline: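 Using HepG2 transfected with multiple reporter transcription units, endogenous factor-driven transcription was scored as reporter mRNA after 24 h exposure.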

[10] = ATG_PPRE_CIS: Attagene CIS-FACTORIAL HepG2 Assay for human Peroxisome Proliferator-activated Response Element (PPRE) (AID 2282958); conditions: HepG2 PPRE cis-element reporter, Attagene transcription factor profiling; actives raise or lower the signal
Outline: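 HepG2 cells are transiently transfected with multiplexed cis-promoter reporter units to report endogenous PPAR activity. After 24 h dosing, reporter mRNA is read by RT-PCR and capillary electrophoresis. Fitting is bidirectional against DMSO.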

[11] = ATG_RORE_CIS: Attagene CIS-FACTORIAL HepG2 Assay for human RAR-related Orphan Receptor Element (RORE) (AID 2282959); conditions: HepG2 Attagene cis-factorial RORE reporter, mRNA; actives raise or lower the signal
Outline: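 HepG2 cells carrying transiently transfected cis-regulated reporter units; RORE-driven reporter mRNA quantified 24 h post-dosing by RT-PCR, 6-FAM primer extension, HpaI digestion and capillary electrophoresis. Bidirectional fit versus DMSO.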

[12] = ATG_Sox_CIS: Attagene CIS-FACTORIAL HepG2 Assay for human SRY-box transcription factor (SOX) (AID 2282960); conditions: HepG2 Attagene cis-factorial SOX reporter, mRNA; actives raise or lower the signal
Outline: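 HepG2 cells transiently transfected with multiple cis-regulated reporter units, then dosed for 24 h. Reporter mRNA quantified by RT-PCR, fluorescent labelling, HpaI digestion and capillary electrophoresis; bidirectional fit versus DMSO.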

[13] = biological target: Transcription factor Sp1 (Homo sapiens) (UniProt P08047); experiment: ATG_Sp1_CIS: Attagene CIS-FACTORIAL HepG2 Assay for human Specificity Protein 1 (Sp1) (AID 2282961); conditions: HepG2 Sp1 cis-reporter transcription, actives raise or lower the signal
Outline: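 HepG2 cells transiently transfected with multiplexed cis-regulated reporter constructs, chemical exposure 24 h. Reporter mRNA quantified by RT-PCR with capillary electrophoresis; bidirectional fit relative to DMSO.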

[14] = ATG_SREBP_CIS: Attagene CIS-FACTORIAL HepG2 Assay for human Sterol Regulatory Element Binding (SREBP) (AID 2282962); conditions: HepG2 Attagene cis-factorial SREBP reporter, mRNA; actives raise or lower the signal
Outline: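 In this cis-format assay, HepG2 liver cells express reporters controlled by promoter elements responsive to native transcription factors. Exposure lasts 24 h; reporter mRNA fluorescence from capillary electrophoresis gives the signal, fitted bidirectionally against DMSO.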

[15] = biological target: Signal transducer and activator of transcription 3 (Homo sapiens) (UniProt P40763); experiment: ATG_STAT3_CIS: Attagene CIS-FACTORIAL HepG2 Assay for human Signal Transducer and Activator of Transcription 3 (STAT3) (AID 2282963); conditions: HepG2, Attagene cis-factorial STAT3 reporter transcription; actives raise or lower the signal
Outline: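 Cis-factorial format: endogenous transcription factors in HepG2 drive transfected reporter units. After 24 h treatment, reporter RNA was reverse-transcribed, amplified, FAM-labelled and HpaI-digested before CE analysis; activity scored in both directions against DMSO.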

[16] = ATG_TA_CIS: Attagene CIS-FACTORIAL HepG2 Assay for human TA Basal Promoter (AID 2282964); conditions: HepG2 Attagene CIS-factorial TA basal promoter reporter; actives raise or lower the signal
Outline: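 HepG2 cells transiently transfected with multiplexed cis-promoter reporter units, dosed 24 h. Reporter mRNA measured by RT-PCR, 6-FAM labelling, HpaI digestion and capillary electrophoresis; bidirectional fit versus DMSO baseline, serving as background control.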

[17] = ATG_TAL_CIS: Attagene CIS-FACTORIAL HepG2 Assay for human TAL Basal Promoter (AID 2282966); conditions: HepG2 Attagene cis-factorial TAL promoter reporter; actives raise or lower the signal;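 also: background control endpoint measuring basal TAL promoter reporter mRNA not a specific factor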
Outline: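 After 24 hours of chemical exposure, transfected HepG2 cells yielded RNA that was converted to 6-FAM-labelled, HpaI-digested reporter fragments for capillary electrophoresis. Values derive from bidirectional fitting against DMSO controls.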

[18] = ATG_TCF_b_cat_CIS: Attagene CIS-FACTORIAL HepG2 Assay for human T-Cell-Factor with beta-catenin (TCF/b-cat) (AID 2282965); conditions: HepG2 TCF/beta-catenin cis-reporter transcription, actives raise or lower the signal
Outline: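 Endogenous TCF/LEF activity read as reporter transcript level via RT-PCR and capillary electrophoresis fluorescence in transfected HepG2, 24 h exposure; gain or loss of signal fitted against DMSO controls.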

[19] = ATG_TGFb_CIS: Attagene CIS-FACTORIAL HepG2 Assay for human Transforming Growth Factor (TGF) (AID 2282967); conditions: HepG2 Attagene CIS TGFb reporter, mRNA transcription; actives raise or lower the signal
Outline: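 HepG2 cells transiently transfected with cis-promoter-driven multiplexed reporter units; 24 h compound exposure. Reporter mRNA measured by RT-PCR, 6-FAM labeling, HpaI digestion and capillary electrophoresis; bidirectional fit versus DMSO baseline.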

Measured: AC50

Chain of Hypoxia-inducible factor 1-alpha (Homo sapiens) (Q16665 whole entry, looked up): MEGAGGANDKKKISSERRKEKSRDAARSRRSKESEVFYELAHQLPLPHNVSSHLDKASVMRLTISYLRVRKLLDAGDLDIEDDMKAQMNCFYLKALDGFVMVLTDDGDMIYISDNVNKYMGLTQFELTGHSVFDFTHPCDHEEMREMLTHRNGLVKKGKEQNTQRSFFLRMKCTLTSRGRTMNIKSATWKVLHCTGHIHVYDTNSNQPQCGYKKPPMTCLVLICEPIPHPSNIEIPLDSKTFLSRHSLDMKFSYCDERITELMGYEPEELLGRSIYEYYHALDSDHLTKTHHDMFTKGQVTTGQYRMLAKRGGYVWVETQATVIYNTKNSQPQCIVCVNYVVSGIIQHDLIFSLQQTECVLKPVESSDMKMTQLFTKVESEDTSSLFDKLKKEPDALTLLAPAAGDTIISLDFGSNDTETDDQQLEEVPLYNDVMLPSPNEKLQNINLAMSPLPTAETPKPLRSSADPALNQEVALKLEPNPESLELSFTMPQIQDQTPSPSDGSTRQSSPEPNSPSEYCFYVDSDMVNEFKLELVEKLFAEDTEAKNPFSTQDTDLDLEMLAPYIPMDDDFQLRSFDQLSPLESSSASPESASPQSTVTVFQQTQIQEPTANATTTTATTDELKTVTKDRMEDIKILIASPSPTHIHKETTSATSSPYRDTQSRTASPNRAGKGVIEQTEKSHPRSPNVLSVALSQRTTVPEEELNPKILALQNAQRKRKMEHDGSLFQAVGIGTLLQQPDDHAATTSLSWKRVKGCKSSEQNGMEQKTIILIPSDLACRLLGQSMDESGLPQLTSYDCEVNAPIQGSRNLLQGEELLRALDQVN
Chain of Hepatocyte nuclear factor 6 (Homo sapiens) (Q9UBC0 whole entry, looked up, the tested form may be a part): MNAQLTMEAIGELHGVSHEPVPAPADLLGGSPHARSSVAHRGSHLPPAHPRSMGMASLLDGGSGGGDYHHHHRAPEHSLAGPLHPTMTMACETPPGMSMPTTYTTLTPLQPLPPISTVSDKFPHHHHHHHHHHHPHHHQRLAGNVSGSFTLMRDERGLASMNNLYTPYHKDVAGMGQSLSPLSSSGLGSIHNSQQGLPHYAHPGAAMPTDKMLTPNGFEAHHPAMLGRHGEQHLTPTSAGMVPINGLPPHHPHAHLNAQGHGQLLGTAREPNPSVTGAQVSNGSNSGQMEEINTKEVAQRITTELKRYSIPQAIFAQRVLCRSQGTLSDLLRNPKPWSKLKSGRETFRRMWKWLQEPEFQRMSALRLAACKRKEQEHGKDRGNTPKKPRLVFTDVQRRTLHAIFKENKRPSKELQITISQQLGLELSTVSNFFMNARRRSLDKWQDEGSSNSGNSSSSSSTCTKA
Chain of Transcription factor Sp1 (Homo sapiens) (P08047 whole entry, looked up): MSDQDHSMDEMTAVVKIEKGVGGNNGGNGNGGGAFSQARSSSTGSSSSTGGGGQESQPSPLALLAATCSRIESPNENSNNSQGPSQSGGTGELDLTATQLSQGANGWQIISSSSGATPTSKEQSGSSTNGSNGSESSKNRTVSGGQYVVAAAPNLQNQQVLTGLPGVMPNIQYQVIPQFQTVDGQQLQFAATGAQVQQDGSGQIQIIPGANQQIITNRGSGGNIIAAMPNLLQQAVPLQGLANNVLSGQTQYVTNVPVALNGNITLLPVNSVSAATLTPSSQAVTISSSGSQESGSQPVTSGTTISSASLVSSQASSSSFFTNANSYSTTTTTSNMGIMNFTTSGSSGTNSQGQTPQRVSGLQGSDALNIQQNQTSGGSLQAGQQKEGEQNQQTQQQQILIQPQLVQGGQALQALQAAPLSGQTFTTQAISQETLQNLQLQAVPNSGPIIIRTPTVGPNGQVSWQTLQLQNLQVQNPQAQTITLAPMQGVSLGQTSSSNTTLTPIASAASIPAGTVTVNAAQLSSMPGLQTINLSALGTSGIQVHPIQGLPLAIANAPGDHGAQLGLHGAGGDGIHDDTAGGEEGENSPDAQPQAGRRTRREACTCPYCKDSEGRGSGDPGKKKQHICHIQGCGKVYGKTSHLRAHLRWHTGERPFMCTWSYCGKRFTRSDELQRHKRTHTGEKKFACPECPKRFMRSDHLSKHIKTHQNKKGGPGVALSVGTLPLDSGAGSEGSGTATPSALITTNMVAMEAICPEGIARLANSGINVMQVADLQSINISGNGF
Chain of Heat shock factor protein 1 (Homo sapiens) (Q00613 whole entry, looked up): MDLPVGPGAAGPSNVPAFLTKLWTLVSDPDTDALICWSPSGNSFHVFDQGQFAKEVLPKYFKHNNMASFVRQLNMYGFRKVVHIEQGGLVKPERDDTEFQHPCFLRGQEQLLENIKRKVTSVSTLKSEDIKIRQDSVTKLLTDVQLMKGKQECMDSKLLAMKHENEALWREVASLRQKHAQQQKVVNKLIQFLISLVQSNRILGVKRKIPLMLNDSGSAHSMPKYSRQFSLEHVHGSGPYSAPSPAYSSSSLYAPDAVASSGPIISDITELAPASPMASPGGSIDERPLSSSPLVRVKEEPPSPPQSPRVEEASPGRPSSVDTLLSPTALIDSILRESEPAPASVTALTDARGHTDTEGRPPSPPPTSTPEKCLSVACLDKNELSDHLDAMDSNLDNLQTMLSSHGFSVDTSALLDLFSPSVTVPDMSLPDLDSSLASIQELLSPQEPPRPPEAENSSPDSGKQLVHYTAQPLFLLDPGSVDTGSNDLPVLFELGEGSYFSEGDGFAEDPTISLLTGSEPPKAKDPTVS
Chain of Signal transducer and activator of transcription 3 (Homo sapiens) (P40763 whole entry, looked up): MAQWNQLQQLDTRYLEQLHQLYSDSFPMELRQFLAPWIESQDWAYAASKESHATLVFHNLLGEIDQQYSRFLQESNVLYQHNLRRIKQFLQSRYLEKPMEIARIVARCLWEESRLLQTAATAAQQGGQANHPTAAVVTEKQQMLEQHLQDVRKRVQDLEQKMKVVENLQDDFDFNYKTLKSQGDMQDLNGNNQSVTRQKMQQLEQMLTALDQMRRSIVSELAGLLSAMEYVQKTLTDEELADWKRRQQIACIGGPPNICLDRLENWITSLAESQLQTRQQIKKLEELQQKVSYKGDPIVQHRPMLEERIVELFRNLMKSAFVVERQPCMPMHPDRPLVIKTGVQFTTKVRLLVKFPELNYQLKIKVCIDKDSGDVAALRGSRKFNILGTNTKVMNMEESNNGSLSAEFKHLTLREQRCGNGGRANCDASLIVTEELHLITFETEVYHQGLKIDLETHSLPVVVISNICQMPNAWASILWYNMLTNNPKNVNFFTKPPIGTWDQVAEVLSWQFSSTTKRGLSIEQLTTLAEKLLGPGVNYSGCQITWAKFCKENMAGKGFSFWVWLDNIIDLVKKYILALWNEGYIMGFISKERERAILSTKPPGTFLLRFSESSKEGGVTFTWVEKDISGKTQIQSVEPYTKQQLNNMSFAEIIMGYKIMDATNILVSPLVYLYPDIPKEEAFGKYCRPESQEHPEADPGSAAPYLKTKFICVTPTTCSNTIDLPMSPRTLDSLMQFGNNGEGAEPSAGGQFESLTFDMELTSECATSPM
Chain of Paired box protein Pax-6 (Homo sapiens) (P26367 whole entry, looked up): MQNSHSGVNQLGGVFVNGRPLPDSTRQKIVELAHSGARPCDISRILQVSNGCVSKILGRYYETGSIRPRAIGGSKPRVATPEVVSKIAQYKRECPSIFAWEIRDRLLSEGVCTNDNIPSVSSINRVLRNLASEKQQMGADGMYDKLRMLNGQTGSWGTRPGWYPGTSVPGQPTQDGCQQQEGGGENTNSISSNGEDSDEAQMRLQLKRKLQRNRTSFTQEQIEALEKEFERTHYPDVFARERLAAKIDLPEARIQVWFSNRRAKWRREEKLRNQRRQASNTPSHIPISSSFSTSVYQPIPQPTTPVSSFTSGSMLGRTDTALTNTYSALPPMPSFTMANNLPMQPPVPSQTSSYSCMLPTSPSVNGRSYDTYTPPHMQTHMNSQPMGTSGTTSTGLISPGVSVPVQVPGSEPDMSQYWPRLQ

Clc1cccc(Cl)c1Cl
not listed: [18] | [19]
inactive: all other assays above

Cc1ccc(OP(=O)(Oc2ccc(C)cc2C)Oc2ccc(C)cc2C)c(C)c1
active: [5] 25.4 µM | [7] 2.33 µM | [9] 0.181 µM | [13] 26.2 µM
inactive: all other assays above

C=CC(Cl)CCl (stereo unspecified)
active: [9] 3.12 µM
not listed: [10]
inactive: all other assays above

O=NN1CCOCC1
active: [9] 69.6 µM
inactive: all other assays above

CC(C)(C)c1cc([N+](=O)[O-])cc(C(C)(C)C)c1O
active: [7] 42.4 µM | [9] 4.23 µM | [11] 28.7 µM | [19] 26.3 µM
not listed: [10]
inactive: all other assays above

Clc1ccc(C(Cl)(Cl)Cl)cn1
active: [9] 14.1 µM
inactive: all other assays above

Cc1cc(C)cc(C)c1
not listed: [10] | [13] | [17]
inactive: all other assays above
